Inconclusive results are not listed. Entries that show only a call come without a potency. Calls of active or inactive are those of the source. Calls come from the whole dose curve; as a rule, active = well fitted curve in the direction sought with a large enough effect; inconclusive = small, poorly fitted or top-dose-only effect, or another doubt; inactive = no such curve, though single readings can be large; an effect the other way counts as inactive or inconclusive.
Legend:
[1] = biological target: Aldehyde dehydrogenase, mitochondrial (Homo sapiens) (UniProt P05091); assay: qHTS for Inhibitors of the Aldehyde Dehydrogenase Family (ALDH2) Primary screen (AID 2061308); note: nearly all actives have a fitted effect of over 55% in size
[2] = qHTS for Inhibitors of the Aldehyde Dehydrogenase Family (ALDH1A2, ALDH1A3, ALDH2, ALDH3A1) (AID 2061307); note: nearly all actives have a fitted effect of over 50% in size
[3] = biological target: Retinaldehyde dehydrogenase 3 (Homo sapiens) (UniProt P47895); assay: qHTS for Inhibitors of the Aldehyde Dehydrogenase Family (ALDH1A3) Primary screen (AID 2061315)
[4] = biological target: Aldehyde dehydrogenase 1A1 (Homo sapiens) (UniProt P00352); assay: qHTS for Inhibitors of the Aldehyde Dehydrogenase Family (ALDH1A1) Confirmatory screens (AID 2061316); note: nearly all actives have a fitted effect of over 65% in size

SMILES	Potency [1]	Potency [2]	Potency [3]	Potency [4]
CC(=O)Nc1sc2c(c1-c1ccc(N[S+](C)(=O)[O-])cc1)CCNC2	inactive			
CC(=O)C1CCC2(C)C3=C(CCC12C)C1(C)CCC(=O)C(C)(C)C1CC3 (stereo unspecified)		inactive	inactive	
O=C1c2ccccc2C(=O)N1c1cccc(=O)[nH]1		inactive	inactive	inactive

From PubChem BioAssay (NCATS)
